Source: the supplement of paper PMC6555819

Each sequence was assayed on VDR:RXRa (NR concentration 270 nM, RXRa partner concentration 90 nM) (assay: PBM binding z-score (relative to random genomic background probes); higher = stronger binding; sequences stand for … in GC…GCGATTGACAGCGTAGAATGAAGG).
Experimental: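 Protein-binding microarray (Agilent 4x180K custom design, double-stranded 60-nt probes: 5' GC cap, 34-nt variable region, 24-nt constant primer region; full probe sequence given). Purified or IVT nuclear receptor:RXRα heterodimers (3:1 NR:RXRα, mostly 270:90 nM) or homodimers were incubated for 1 h in PBS with 2% milk and no ligand, then detected with Alexa488 antibodies. Fluorescence from o1-orientation probes (~5 replicates averaged) was converted to z-scores against 500 random hg19 background probes. Variable regions are seed direct-repeat (DR0–DR5) sites, all their single-nucleotide variants and half-site ablations.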
TCTTGTAGATCAAAGGTTAAGGAAGCCGAAGCCT was tested, and the PBM binding z-score was 1.59. Work on CCGACTGGGGCACAGGTTACCATACTCAGTACGA yielded a PBM binding z-score of -0.165. GATACAGGCTCAGCTAGAGGCCAGAGTATGGAAA was tested, and the PBM binding z-score was -1.02. Work on TCCGCTAGGTCAGTTGGTCAGCTAACGAGCTGCC yielded a PBM binding z-score of 0.232. TTACCAAGGTGAAGGTCATTGATCCCTCTGTAGA gave a PBM binding z-score of 3.43. Work on ACTATTAGTTGACTTAGGGTAACCGATACGACGC yielded a PBM binding z-score of 0.225. Sequence TCTCGGAGGACACGACAGGTCAGAGCTCGACATC has a PBM binding z-score of 0.875. Work on TCTATTAGTTGATTAGGACAACCGAAACAGCGGA yielded a PBM binding z-score of 1.12. With CGAACTAGTTCATCCAGGACAGTGAATACATTGA the PBM binding z-score was 2.23. GCCTACGGGTCAAAGGTTATAGCATGAATAGAAT showed a PBM binding z-score of 5.46. In the case of CCTACTGGGCTAAGGTCATTGATCAGTCAAAGCA, the PBM binding z-score was 3.39. ACTATTAGTTGAGACGAGGGGAACCGATAGGTTG was tested, and the PBM binding z-score was -0.291. Sequence GCTAGCAGGCCATTTGGGTCACTCAGTGACGGGC has a PBM binding z-score of 0.711. For TAGCCTAGGTCATTGGCCCAGTATAGTACGCATC, the PBM binding z-score was 2.09. With TAGCCTAGGTCATTGGGCCAGTCTAGTACGCATC the PBM binding z-score was 1.98. With CGTCCAAGGTCAGAAAGGTCAGTGAATGCCGAGT the PBM binding z-score was 6.33. For ATCGAAAGGTCGACGAGGTGAGGATACACCGTTT, the PBM binding z-score was 5.19. For GATACAGGGTCAAGGCGAGAGTACGCGTATTGAT, the PBM binding z-score was 4.4. Work on CTGCCTAGGTCAGGGCCAGTATAGGAGGAACGTT yielded a PBM binding z-score of 0.0608. With GCGACTGGGACATCAGCAGGTTACCATAACTTAA the PBM binding z-score was -0.302. Sequence ACAGACAGGTGAGTGAAAGTAACTCAGCTGGACG has a PBM binding z-score of -0.256. In the case of CGTCCAAGGTCAGAGAGGTCAGTGGATGCCGAGT, the PBM binding z-score was 7.33. In the case of CCTGCTAGGTCAATGGGCAGCTAAAGCAGCTCGC, the PBM binding z-score was 0.356. CGAACTAGGTCATTGACAGGACAGTGAATAGTAA gave a PBM binding z-score of 2.2. For CCTGTTAGGTCAATGGTCAGCTAAAGCAGCTCGC, the PBM binding z-score was 1.54. Sequence AGTCAAAGTTCACTAGGTACCGTAAGATTCAGCT has a PBM binding z-score of 4.35. Sequence CATTACGGGTCACTCCAGGTTATAGCATCGGAGT has a PBM binding z-score of 4.52. Sequence CATACAGGGTCAGCTAGTCCAGAGTAGGGACGGC has a PBM binding z-score of 4.36. With AGTCAAAGTTCACTAGGTAACGTGAGATTCAGCT the PBM binding z-score was 3.88. For CCTATTAGTTGGCCATAAGGGCAACCGAAGCTCG, the PBM binding z-score was 0.196. ATCTCTAGGTAAGACTCAGTACAGTGAAGAACGC showed a PBM binding z-score of 0.435. Work on CCAGACAGGTGAGACGGTAACTCAGCCTCGATTA yielded a PBM binding z-score of -0.29. TCAGACAGGTGAAGGTAACTCAAGTACGCAGTCG was tested, and the PBM binding z-score was 1.12. For TCTTGTAGATCAACAGGAGGTTAACAAAGATCGA, the PBM binding z-score was 0.812. Work on CCATACGGGTCAAGGTTATAGCACGGGTGGTACG yielded a PBM binding z-score of 3.11. Sequence CGAACTAGGTCATTGACAGAACAGTGAATAGTAA has a PBM binding z-score of 1.97. In the case of GCATATAGGTAATACGAGGTGAAAGTCCGATTGT, the PBM binding z-score was 0.598. For ACTAGCAGGCCAAGTTTGAGTCACTCAAACAAAG, the PBM binding z-score was -0.614. For GCAGACAGGTGAAACGCAGGTCACTCAGGGTGGC, the PBM binding z-score was 2.28. Work on TTACCAAGGTGAATGGTCGTTGATGCACGCCTTG yielded a PBM binding z-score of -0.0229.
